Screening results: PubChem BioAssay, National Center for Advancing Translational Sciences (NCATS)
Compounds with a hit are over-represented: about 2% of the library has one in this group of screens.
MBNL1 CUG block: blocks human MBNL1 binding to CUG repeat RNA | Potency, µM (series often up to 57.5 µM), for the others: top-dose activity change, negative = inhibition, actives largely listed as inhibitors | TR-FRET MBNL1-His/biotin-(CUG)12 binding, 665/545 ratio | Q9NR56 | 280,000 compounds, 0.036% hits | AID 2675; active = well fitted inhibition curve with a large enough effect in the signal ratio, with a control signal flat, not every such curve was filed as active; inconclusive = small, poorly fitted or top-dose-only effect, or effect the other way, or a change in a side signal; inactive = no such curve, though single readings can be large or run the other way; the % refers to the signal ratio; also: % is scaled to controls: 0 for no effect and ±100 for the full control effect
Target sequence (Q9NR56 whole entry, looked up): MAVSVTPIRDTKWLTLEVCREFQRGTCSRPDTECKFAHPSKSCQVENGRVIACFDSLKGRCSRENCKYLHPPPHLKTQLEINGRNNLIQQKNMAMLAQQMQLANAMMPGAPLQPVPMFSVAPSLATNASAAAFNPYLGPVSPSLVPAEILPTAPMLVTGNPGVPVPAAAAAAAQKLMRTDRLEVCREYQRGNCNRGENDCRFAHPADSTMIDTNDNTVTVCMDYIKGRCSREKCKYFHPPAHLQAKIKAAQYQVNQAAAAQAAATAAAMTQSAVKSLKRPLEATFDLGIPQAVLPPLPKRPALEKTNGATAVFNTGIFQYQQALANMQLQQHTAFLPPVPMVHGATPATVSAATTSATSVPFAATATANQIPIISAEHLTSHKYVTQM
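Compound titration spanned 92 nM–58 uM against the MBNL1-His/biotin-(CUG)12 complex. After 60 min at room temperature with 5 nM streptavidin-XL665 and 0.055 ng/ul terbium anti-His, ratiometric 665/545 nm emission (Ex 340 nm) normalized to controls.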
aSyn rescue: alpha-synuclein toxicity inhibition in yeast. Yeast expressing alpha-synuclein, growth rescue, BacTiter-Glo, 24 h. Potency, µM (highest dose often 46.1 µM), for the others: top-dose growth rescue (activation), usual class: activators. 370,000 compounds, 0.14% hits. AID 652106; also: % of control where 0% means no effect; nearly all actives have a fitted effect of over 65% in size
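Readout is rescue of growth in alpha-synuclein-expressing yeast, so inhibitors of toxicity appear as activators. Growth after 24 hr at 30 deg C in galactose medium is quantified by luminescence.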
TDP-43 yeast inh: inhibitors of TDP-43 toxicity in yeast; TDP-43 expressing yeast growth rescue, BacTiter-Glo, 24 h; Potency, µM (doses to about 46.1 µM), inactives show at the highest dose growth rescue (activation), usual class: activators; 410,000 compounds, 1.8% hits; AID 652104; also: % of control where 0% means no effect; nearly all actives have a fitted effect of over 50% in size
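Cell-based yeast growth screen: TDP-43 expression induced in galactose, inoculum OD600=0.02 after raffinose pregrowth to mid-log. Read-out BacTiter-Glo luminescence at 24 hr, 30 deg C; inhibition of toxicity seen as signal increase.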
Abeta rescue: A-beta toxicity reversal in yeast. 410,000 compounds, 0.063% hits. yeast expressing A-beta42, growth rescue, OD600, 48 h; response scale: 0% DMSO, 100% iron-clioquinol control. Potency, µM (highest dose often 46.1 µM), hits mostly activators; also: nearly all actives have a fitted effect of over 55% in size
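Yeast growth medium received pinned compounds, then yeast cells expressing toxic A-beta were added; plates incubated at 30 C for 48 hr. Growth read as absorbance at 600 nm, normalized to DMSO and equimolar FeCl3 plus clioquinol controls.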
FUS yeast rescue: FUS proteinopathy suppression in yeast. S. cerevisiae FUS-expressing, growth rescue, OD600, 24 h. Potency, µM (highest dose often 76.6 µM), hits mostly activators. 390,000 compounds, 0.24% hits. AID 1347120;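 also: plate controls were DMSO vehicle for no effect and reference control for full effect; nearly all actives have a fitted effect of over 55% in size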
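Compound concentration series was pinned onto galactose-induced FUS-expressing yeast seeded at OD 0.005. Plates sat 24hr at 30C; absorbance at 600 nm gave growth. DMSO served as background control.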
Glioma ERSR ind: inducers of ER stress response in human glioma cells. U87-MG GRP78 promoter luciferase reporter, 16 h. Potency, µM, without a hit: at the highest dose activation, most hits filed as activators. 420,000 compounds, 0.02% hits; also: series mostly up to about 76 µM; % of control where 0% means no effect; nearly all actives have a fitted effect of over 35% in size
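Stably transfected U87-MG glioma cells carrying a GRP78-based luciferase sensor; 16 h compound incubation. Luminescence end-point read 10 min after Bright-Glo addition at room temperature.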
* hit, by the source's call; i = inactive; ? = inconclusive; · = no result shown; [ ] = another dose, or the depositor's remark. Unless noted, calls follow the shape of the dose curve; as a rule, active = well fitted curve in the direction sought with a large enough effect; inconclusive = small, poorly fitted or top-dose-only effect, or another doubt; inactive = no such curve, though single readings can be large; an effect the other way counts as inactive or inconclusive. Potency is read from the fitted curve at half-maximal effect.

SMILES	MBNL1 CUG block	aSyn rescue	TDP-43 yeast inh	Abeta rescue	FUS yeast rescue	Glioma ERSR ind
CCS(=O)(=O)CCSc1nc2ccccc2s1	0%	7%	-9%	i	i	0%
c1ccc(Nc2nc(-c3cccnc3)cs2)nc1	1%	-2%	15%	i	i	-7%
O=C(NC1CCCC1)c1ccccc1OCc1ccccc1	-5%	6%	20µM*	i	i	-4%
c1ccc(CNC2CCC23CCC(c2ccccc2)CC3)cc1 (configuration not stated)	·	·	·	·	i	·
CC1(C(=O)NS(=O)(=O)c2ccc3ccccc3c2)CCN1C(=O)Cc1ccc(Cl)cc1Cl (configuration not stated)	·	-15%	-1%	i	i	-2%
Cn1ccc2c(-c3cccc4ccccc34)cc3c(c21)C1CCC3O1 (configuration not stated)	·	14%	16µM*	i	?	-1%
CCOC(=O)C1CCCc2c1[nH]c1ccc(Cl)cc21 (configuration not stated)	10%	1%	13µM*	?	i	-1%
COc1ccccc1C(=O)NC1CCCCCCC1	-6%	3%	18µM*	i	i	3%
C#CCN1C(C(=O)OC)CN(CCCCCC)CCS1(=O)=O (configuration not stated)	·	·	·	·	i	·
C=CCOC(=O)N1CCC(NS(=O)(=O)c2ccc3c(c2)CCN3C(C)=O)CC1	·	·	·	·	i	·
CCOC(=O)N1CCN(c2ccc(S(=O)(=O)N3CCC(C)CC3)cc2[N+](=O)[O-])CC1	·	3%	22µM*	i	i	-2%
CCCC[C@H]1C2CC(OC(=O)Nc3cc(C)cc(C)c3)C(C2)[C@H]2CCCCN21 (some centres not stated)	·	·	·	·	i	·
Cc1ccc(Nc2nc(N3CCOCC3)nc(N3CCOCC3)n2)cc1C	5%	8%	13µM*	?	i	-2%
CCn1nc(C)c2c(-c3ccccc3)cc(=O)n(C(C)C(=O)NCCc3ccc(Cl)cc3)c21 (configuration not stated)	·	·	22µM*	i	?	-4%
Cc1cccc(N2CCN(C(=O)c3ccc4ncsc4c3)CC2)c1C	-4%	22%	11µM*	i	i	-3%
O=S(=O)(Nc1nc2ccccc2nc1Cl)c1ccccc1	79%	1%	35µM*	i	i	-4%
CCN1C(=O)[C@H]2[C@@H](c3ccc(-c4ccc(OC)cc4)cc3)N3CCC[C@@]3(C(=O)OC)[C@H]2C1=O	·	7%	?	i	28µM*	-3%
Cc1ccc(OCCn2c(NC(=O)c3ccco3)nc3ccccc32)cc1	1%	-4%	6%	i	i	-8%
Cc1c(Cl)ccc2sc(N3CCN(C(=O)C4CC4)CC3)nc12	·	·	32µM*	i	?	2%
CN(C)CCNC(=O)c1ccc(Cl)s1	-11%	0%	-9%	i	i	-4%
COc1cc(CNc2ncnc3c2ncn3[C@H]2CN(Cc3cccc4ccccc34)C[C@@H](CO)O2)cc(OC)c1OC	·	3%	1%	i	28µM*	1%
CC(=O)c1cnc2cc(-c3ccc(Cl)cc3)nn2c1C	-12%	2%	-8%	i	i	5%
COc1ccc2cc(CNCc3nonc3C)c(N3CCCC(CO)C3)nc2c1 (configuration not stated)	·	·	·	·	·	-3%
CCOC(=O)c1ccc(NC(=O)c2cn(-c3ccccc3)nc2-c2ccc(OC)c(OC)c2)cc1	·	·	?	i	25µM*	0%
O=S(=O)(Nc1nc2ccccc2nc1Cl)c1ccc(F)cc1	22%	-3%	7%	?	i	-3%
O=C(CSCc1ccccc1Cl)N/N=C/c1ccco1	0%	-9%	13µM*	i	i	4%
CC(C)N(C(=O)[C@H]1CC(CC(=O)NCC23CC4CC(CC(C4)C2)C3)C(=O)N2CCc3c([nH]c4ccccc34)[C@]12C)C(C)C (some centres not stated)	·	?	22µM*	i	i	-1%
COC(=O)C1CN(CCc2ccccc2)CCS(=O)(=O)N1Cc1ccc(C)cc1 (configuration not stated)	·	·	·	·	i	·
CCN1C(=O)[C@@H]2[C@@H](c3ccc(-c4ccc(Cl)c(Cl)c4)cc3)N3CCC[C@@]3(C(=O)OC)[C@@H]2C1=O	·	2%	14%	i	20µM*	-5%
O=C(CC1C(=O)OCCN1Cc1ccccc1)Nc1cccc(C(F)(F)F)c1 (configuration not stated)	·	·	18µM*	i	i	2%
